Experiment [1] is described as follows: qHTS assay to identify small molecule antagonists of the glucocorticoid receptor (GR) signaling pathway - cell viability counter screen (AID 720693). Also: nearly all actives have a fitted effect of over 55% in size. Also: potency is read from the fitted curve at half-maximal effect.
Experiment [2] can be described thus: qHTS assay for identifying genotoxic compounds that show differential cytotoxicity against isogenic chicken DT40 cell lines with known DNA damage response pathways - wild type cell line (AID 743012). Also: nearly all actives have a fitted effect of over 60% in size. Also: potency is read from the fitted curve at half-maximal effect. The gist of the method:
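Viability of DNA repair-proficient chicken DT40 cells was assessed by CellTiter-Glo luminescence following 40 h compound exposure at 37 C/5% CO2.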

The nature of experiment [3]: qHTS assay for identifying genotoxic compounds that show differential cytotoxicity against isogenic chicken DT40 cell lines with known DNA damage response pathways - Rev3 mutant cell line (AID 743014). Also: nearly all actives have a fitted effect of over 55% in size. Also: potency is read from the fitted curve at half-maximal effect.
Experiment [4] is described as follows: qHTS assay for identifying genotoxic compounds that show differential cytotoxicity against isogenic chicken DT40 cell lines with known DNA damage response pathways - Rad54/Ku70 mutant cell line (AID 743015). Also: nearly all actives have a fitted effect of over 60% in size. Also: potency is read from the fitted curve at half-maximal effect.
Experiment [5] in a line: qHTS assay to identify small molecule antagonists of the androgen receptor (AR) signaling pathway - cell viability counter screen (AID 743033; also: nearly all actives have a fitted effect of over 45% in size).
Experiment [6] concerns the target Androgen receptor (Homo sapiens) (UniProt P10275). The experiment can be described thus: qHTS assay to identify small molecule antagonists of the androgen receptor (AR) signaling pathway (AID 743035; active = well fitted inhibition curve with a large enough effect in the signal ratio in the repeat runs, not every such curve was filed as active; the % refers to the signal ratio). The gist of the method: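 Reporter HEK293 cells were exposed to compounds and R1881 overnight (16 h, 37C); beta-lactamase activity was then quantified by FRET fluorescence.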

The target is the same in experiment [7]. Kind of experiment: qHTS assay to identify small molecule agonists of the androgen receptor (AR) signaling pathway (AID 743036; active = well fitted activation curve with a large enough effect in the signal ratio in the repeat runs, with a control signal flat, not every such curve was filed as active; the % refers to the signal ratio). The gist of the method:
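Fluorescence from a beta-lactamase FRET substrate served as read-out in AR-UAS-bla GripTite HEK293 cells. Cells were treated with DMSO-dissolved compounds for 16 h at 37C, then with LiveBLAzer B/G substrate for 2 h at room temperature.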

Experiment [8] has the same target. The experiment can be described thus: qHTS assay to identify small molecule agonists of the androgen receptor (AR) signaling pathway using the MDA cell line (AID 743040; also: nearly all actives have a fitted effect of over 20% in size). In short, it runs like this:
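Cell-based luciferase reporter: MDA-kb2, MMTV promoter (AR + GR response elements). 16 h compound exposure at 37C; ONE-Glo, 30 min RT, luminescence.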

A short description of experiment [9]: qHTS assay to identify small molecule antagonists of the androgen receptor (AR) signaling pathway using the MDA cell line - cell viability counter screen (AID 743041; also: nearly all actives have a fitted effect of over 45% in size). The gist of the method: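 In this qHTS counter assay, fluorescence intensity after CellTiter-Fluor addition indicated viability of MDA-kb2 AR-luc cells given compounds and R1881 for 16 h at 37C.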

The target in experiment [10] is Androgen receptor (Homo sapiens) (UniProt P10275). The experiment can be described thus: qHTS assay to identify small molecule antagonists of the androgen receptor (AR) signaling pathway using the MDA cell line (AID 743042; also: nearly all actives have a fitted effect of over 55% in size). The gist of the method: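 MDA-kb2 cells (human breast carcinoma, stably carrying an MMTV-luciferase reporter responsive to AR and GR) were plated at 3,000 cells/well and preincubated 5 hr at 37C, then given compound plus R1881 agonist for 16 h. ONE-Glo luminescence was read.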
Chain of Androgen receptor (Homo sapiens) (P10275 whole entry, looked up): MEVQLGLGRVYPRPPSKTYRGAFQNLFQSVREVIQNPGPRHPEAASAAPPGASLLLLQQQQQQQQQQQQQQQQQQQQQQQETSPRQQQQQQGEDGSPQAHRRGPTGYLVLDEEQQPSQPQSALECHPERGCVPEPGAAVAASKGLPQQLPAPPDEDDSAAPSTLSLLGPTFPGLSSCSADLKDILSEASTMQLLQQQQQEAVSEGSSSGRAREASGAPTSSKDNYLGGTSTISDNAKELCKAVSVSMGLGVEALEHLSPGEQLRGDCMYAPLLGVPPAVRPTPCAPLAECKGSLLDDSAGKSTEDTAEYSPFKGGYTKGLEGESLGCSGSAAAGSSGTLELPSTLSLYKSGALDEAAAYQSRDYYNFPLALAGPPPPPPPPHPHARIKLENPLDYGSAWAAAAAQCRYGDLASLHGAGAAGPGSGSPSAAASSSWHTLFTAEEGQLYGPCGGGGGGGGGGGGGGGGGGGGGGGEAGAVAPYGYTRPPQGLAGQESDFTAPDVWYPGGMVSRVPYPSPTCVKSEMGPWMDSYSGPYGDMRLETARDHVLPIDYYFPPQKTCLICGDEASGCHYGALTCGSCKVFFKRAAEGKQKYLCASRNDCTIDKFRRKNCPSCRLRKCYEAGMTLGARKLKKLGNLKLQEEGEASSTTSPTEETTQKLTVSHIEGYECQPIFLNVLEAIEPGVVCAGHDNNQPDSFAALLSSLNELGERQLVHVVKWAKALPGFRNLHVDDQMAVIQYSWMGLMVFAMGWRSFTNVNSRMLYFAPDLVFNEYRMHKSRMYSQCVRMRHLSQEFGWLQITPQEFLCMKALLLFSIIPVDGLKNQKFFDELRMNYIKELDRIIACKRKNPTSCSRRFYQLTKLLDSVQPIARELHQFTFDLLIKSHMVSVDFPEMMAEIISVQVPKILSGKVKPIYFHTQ

Structures are written as SMILES. Inconclusive results are not listed. Some structures have more than one record in an assay (separate samples or runs), and their calls can disagree. The source made the active and inactive calls. Unless noted, calls follow the shape of the dose curve; as a rule, active = well fitted curve in the direction sought with a large enough effect in the repeat runs; inconclusive = weak or mixed curves; inactive = no such curve, though single readings can be large; an effect the other way counts as inactive or inconclusive.

Turning to `C#C[C@]1(OC(C)=O)CC[C@H]2[C@@H]3CCC4=C/C(=N/O)CC[C@@H]4[C@H]3CC[C@@]21CC`, the Potency was 21.3 µM (active) in experiment [1], 9.44 µM (active) in experiment [2], 13.3 µM (active) in experiment [3] and 10.6 µM (active) in experiment [4]. For the same compound, in [5], the Potency result was “inactive”.

As to `C=C(C)c1cccc(C(=C)C)c1`, the Potency entry in [1], in [2], in experiment [3], in [4] and in [5] was “inactive” in each case.

As to `CC(=O)c1ccc(C(C)=O)cc1`, the Potency entry in experiment [1], in experiment [2], in [3], in experiment [4], in [5] and in experiment [6] was “inactive” throughout. Further, the Potency result in [7], in experiment [9] and in [10] was “inactive” throughout. In addition, the compound was classed as inactive in experiment [8].

Take `OC[C@H]1O[C@H](O[C@H]2O[C@H](CO)[C@@H](O)[C@H](O)[C@H]2O)[C@H](O)[C@@H](O)[C@@H]1O`: the Potency result in experiment [1], in experiment [2], in [3], in [4], in [5] and in experiment [6] was “inactive” in each case. Further, the Potency entry in experiment [9] and in experiment [10] was “inactive” each time. The call in [8] was inactive.

With `CC(C)OC(=O)C(O)(CC(=O)O)CC(=O)O`, the Potency entry in experiment [1], in experiment [2], in experiment [3], in experiment [4], in [5] and in experiment [6] was “inactive” throughout. Further, the Potency entry in [7], in [9] and in experiment [10] was “inactive” in each case. Also, the outcome in [8] was inactive.

As to `OC/C=C/CO`, the Potency result in [1], in experiment [2], in experiment [3], in [4] and in experiment [5] was “inactive” throughout.

As for `CC(CCc1ccccc1)NCC(O)c1ccc(O)c(C(N)=O)c1` (stereo not given), the Potency entry in experiment [1], in [2], in experiment [3], in experiment [4] and in [5] was “inactive” throughout.

In the case of `Cc1c(C)c2c(c(C)c1OC(=O)c1cccnc1)CC[C@@](C)(CCC[C@H](C)CCC[C@H](C)CCCC(C)C)O2`, the Potency entry in experiment [1], in [2], in [3], in experiment [4] and in experiment [5] was “inactive” throughout.

On to `[Cu+]`, for which the Potency entry in experiment [1] and in [5] was “inactive” throughout. Besides, the figures for the Potency in [2], in experiment [3] and in [4] were 54.5 µM (active), 54.5 µM (active) and 30.6 µM (active), respectively.

Regarding `C=C(C)C(=O)OCCCCCCCCCC`, the Potency entry in experiment [1], in experiment [2] and in experiment [3] was “inactive” in each case.

On to `Cc1cc(-c2ccc(N=Nc3cc(S(=O)(=O)O)c4ccccc4c3N)c(C)c2)ccc1N=Nc1cc(S(=O)(=O)O)c2ccccc2c1N`, for which, in experiment [1], the Potency result was “inactive”. Moreover, the Potency was 0.548 µM (active) in experiment [2], 0.388 µM (active) in [3] and 0.346 µM (active) in experiment [4].

Regarding `C[C@@H](O)[C@H](N)C(=O)O`, the Potency result in experiment [1], in [2], in experiment [3], in experiment [4] and in experiment [5] was “inactive” each time.

`Nc1ccc(C(=O)O)c(O)c1`: the Potency entry in experiment [1], in experiment [2], in [3], in [4], in experiment [5] and in [6] was “inactive” in each case. For the same compound, the Potency entry in experiment [7], in experiment [9] and in experiment [10] was “inactive” throughout. In addition, the call in experiment [8] was inactive.

Regarding `Cc1ccc(O)c(N)c1`, the Potency result in [1] and in experiment [5] was “inactive” in each case. Further, the Potency in experiment [2] is 54.5 µM (active); in [3], 54.5 µM (active); in experiment [4], 61.2 µM (active).

With `Cc1nc(-c2ccc(Cl)cc2)oc1COC(C)(C)C(=O)O`, the Potency result in experiment [1], in experiment [2], in experiment [3], in experiment [4] and in [5] was “inactive” each time.

With `C#C[C@]1(O)CC[C@H]2[C@@H]3[C@H](C)CC4=C(CCC(=O)C4)[C@H]3CC[C@@]21C`, the Potency entry in [1] and in [5] was “inactive” each time. In addition, the Potency was 10.6 µM (active) in [2], 29.8 µM (active) in experiment [3] and 21.1 µM (active) in experiment [4].

Turning to `Cc1ccc(C)cc1`, the Potency result in [1], in experiment [2], in [3], in experiment [4], in [5] and in [6] was “inactive” each time. The Potency result in experiment [7], in [9] and in [10] was “inactive” in each case. Also, in experiment [8], the compound was called inactive.

For `OCCN1CCN(CCCN2c3ccccc3Sc3ccc(C(F)(F)F)cc32)CC1`, in experiment [1], the Potency entry is “inactive”. In addition, the Potency is 3.76 µM (active) in experiment [2], 1.68 µM (active) in [3] and 4.22 µM (active) in experiment [4].

As for `O=C(O)c1cc(O)c2ccccc2c1O`, the Potency result in [1] and in experiment [5] was “inactive” in each case. Besides, the Potency in experiment [2] is 6.11 µM (active); in [3] it was 5.45 µM (active); in experiment [4], 6.11 µM (active).

Take `CC1(C)[C@@H](O)CC[C@]2(C)[C@H]3C(=O)C=C4[C@@H]5C[C@@](C)(C(=O)O)CC[C@]5(C)CC[C@@]4(C)[C@]3(C)CC[C@@H]12`: the Potency result in [1], in experiment [2], in [5], in [6], in experiment [7] and in [9] was “inactive” throughout. The Potency result in experiment [10] was “inactive”. The Potency in experiment [3] is 5.96 µM (active) and inactive; in experiment [4] it was 2.37 µM (active) and inactive. For the same compound, the outcome in experiment [8] was inactive.

Consider `CC1(C)CCC[C@]2(C)[C@H]3CCO[C@]3(C)CC[C@@H]12`, for which the Potency result in [1], in experiment [2], in experiment [3], in experiment [4] and in [5] was “inactive” throughout.

Consider `CCCC(=O)OC(C)(C)Cc1ccccc1`, for which the Potency result in experiment [1], in experiment [2], in [3], in [4] and in experiment [5] was “inactive” each time.

For the compound `CCCCC(CC)CN1CN(CC(CC)CCCC)CC(C)(N)C1` (stereo not given), the Potency entry in experiment [1], in experiment [5], in experiment [6], in experiment [7], in experiment [9] and in [10] was “inactive” in each case. For the same compound, the Potency in [2] was 10.1 µM (active); in experiment [3], 12.7 µM (active); in experiment [4] it was 8.04 µM (active). In [8], the call was inactive.

For the compound `O=C(/C=C/c1ccccc1)OC/C=C/c1ccccc1`, the Potency result in experiment [1], in experiment [5], in [6], in experiment [7], in experiment [9] and in experiment [10] was “inactive” throughout. In addition, the Potency in experiment [2] is 17.2 µM (active); in experiment [3], 15.4 µM (active); in experiment [4], 13.7 µM (active). In experiment [8], the compound was called inactive.

As to `COC(C)=O`, the Potency entry in experiment [1], in experiment [2], in [3], in experiment [4] and in [5] was “inactive” throughout.

As to `O=C1OC2(c3ccc(O)cc3Oc3cc(O)ccc32)c2ccc(N=C=S)cc21`, the Potency entry in experiment [1], in experiment [2], in experiment [3], in experiment [4] and in experiment [5] was “inactive” each time.

Source of the values: PubChem BioAssay (Tox21).
